Shown is part of a subset that was picked to be rich in hits.
TbREL1 inh: TbREL1 inhibition, primary screen; P86926; 89,000 compounds, 0.49% hits; TbREL1 RNA ligation, FRET fluorescence; inhibition, % at 9.66 µM; AID 1117264;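 active = inhibition above the mean inhibition across all screened compounds plus 3 SD, cut at about 11% in these data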
Target sequence (P86926 whole entry, looked up): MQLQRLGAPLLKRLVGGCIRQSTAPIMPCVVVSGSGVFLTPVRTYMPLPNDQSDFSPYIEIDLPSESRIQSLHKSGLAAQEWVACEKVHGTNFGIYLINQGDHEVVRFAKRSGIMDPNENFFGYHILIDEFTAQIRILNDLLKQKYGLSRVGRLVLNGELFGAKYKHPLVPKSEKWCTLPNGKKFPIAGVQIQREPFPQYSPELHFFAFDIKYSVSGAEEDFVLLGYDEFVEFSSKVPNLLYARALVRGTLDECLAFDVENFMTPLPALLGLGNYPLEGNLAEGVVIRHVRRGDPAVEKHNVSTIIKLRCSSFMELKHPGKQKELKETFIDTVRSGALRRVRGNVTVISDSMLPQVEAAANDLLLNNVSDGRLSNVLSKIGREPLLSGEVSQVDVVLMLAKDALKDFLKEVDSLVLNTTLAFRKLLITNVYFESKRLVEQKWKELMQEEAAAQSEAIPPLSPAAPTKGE
Hits are given with their value; n = inactive.

SMILES | TbREL1 inh
Cc1ccc(C)c(NC(=O)CN(C)C(=O)Cc2ccccc2)c1 | n
COc1ccc(C(=O)O)cc1S(=O)(=O)N(C)CCc1ccccn1 | n
COC(=O)[C@]12C[C@H](CC(=O)NCc3cccc(C(F)(F)F)c3)C(=O)N(Cc3ccccc3)C1=C[C@H](COCc1ccccc1)O[C@@H]2C | n
Cn1cc(C(=O)N/N=C/C(Br)=C\c2ccccc2)ccc1=O | n
O=C(O)c1cnn2c(C(F)(F)F)cc(-c3ccco3)nc12 | n
OCCNCCOCCOc1ccccc1-c1ccccc1 | n
CCN(CC)C(=O)O[C@H]1CC[C@@]23CCCN2C(=O)CCC[C@H]3[C@H]1C | n
N#C/C(=C/c1cccc(O)c1)C(=O)NCc1ccc(Cl)cc1 | n
O=C(CCCN1C(=O)/C(=C\c2ccccc2)SC1=S)Nc1ccc(O)cc1 | n
COc1ccc(-c2c[n+](CC(=O)OC3CC(C)CCC3C(C)C)c3n2CCC3)cc1 (stereo not drawn) | 14.9
CCCCCCCN1C=CC(=O)CC1 | n
O=C(NCc1cccs1)C1C2C=CC3(CN(Cc4ccccc4)C(=O)C13)O2 (stereo not drawn) | n
Cn1c(CNc2ccccc2F)nc2ccccc21 | n
CC(=O)Oc1cc(C(=O)OCC(=O)NC23CC4CC(CC(C4)C2)C3)cc(OC(C)=O)c1OC(C)=O | 12
Cc1cc(N2CCNC[C@H]2C)ccc1N1CCS(=O)(=O)CC1 | n
CCc1ccc(-n2ncc(Cl)c(Oc3ccc(OC)cc3)c2=O)cc1 | n
O=C(CSc1nc2ccccc2o1)NN=C/C=C/c1ccccc1 | n
COc1cc(-c2nnc(SCC(=O)NN=Cc3c[nH]c4ccccc34)n2-c2ccccc2)cc(OC)c1OC | n
CN(C)CCCN(C(=O)c1ccc(C(=O)c2ccccc2)cc1)c1nc2c(F)cccc2s1 | n
CCOC(=O)c1c(C)n(C)c2ccc(OCC(N)=O)cc12 | n
C=CCn1c(COc2ccc(C)cc2)nnc1SCC(=O)Nc1ccc(Oc2ccccc2)cc1 | n
O=C(CCN1C(=O)/C(=C\c2ccccc2)SC1=S)Nc1ccc(C(=O)O)cc1 | n
O=C(COC(=O)c1ccccn1)NC12CC3CC(CC(C3)C1)C2 | n
O=C(Cc1ccccc1Cl)NCCN1C(=O)C2C3C=CC(C3)C2C1=O (stereo not drawn) | n
CCCCN1CCCOc2cc(Br)ccc2S1(=O)=O | n
SMILES | TbREL1 inh
O=C1CC(=O)N(Cc2ccco2)C(=O)N1 | 69.5
N#C/C(=C/c1ccccc1)C(=O)NCc1ccccc1 | n
C=CC[C@@H](Cc1ccc(F)cc1)C(=O)OC[C@@H]1CCCN1C(=O)[C@@H](CC=C)CC(=O)NCCO | n
O=C(Cc1ccccc1)NCCN1CCCC1 | n
CCCNC(=O)C(=O)NCCC1=CCCCC1 | n
O=C(NN1C(=O)/C(=C/C=C/c2ccco2)SC1=S)c1ccccc1O | 86
CC(C)c1ccc(NC(=O)O[C@H]2CC[C@@]34CCCN3C(=O)CCC[C@H]4[C@H]2C)cc1 | n
Cc1ccc(C(=O)C2CCN(CC(=O)NC(C)C)CC2)cc1 | n
CCOC(=O)N[C@@H](CC(C)C)C(=O)N1CCC[C@H]1C(=O)NCc1ccccc1 | n
COc1ccc(-n2c(SCC(=O)Nc3ccc(OCc4ccccc4)cc3)nnc2-c2ccc(C)cc2)cc1 | n
CN1CCCCC(NC(=O)c2ccc3ccccc3c2)C1=O (stereo not drawn) | n
COC(=O)c1ccc(S(=O)(=O)N2CCC(NC(=O)Cc3cccc(C)c3)CC2)cc1 | n
C=CC[C@@H](Cc1ccc(F)cc1)C(=O)OC[C@@H]1CCCN1C(=O)[C@H](CC=C)CC(=O)N[C@H](CO)Cc1ccccc1 | 23
NC(=O)c1ccc(NC(=O)CSc2nnc(-c3ccccc3)n2-c2ccccc2)cc1 | n
CN(C(=O)/C=C/c1ccco1)c1ccccc1C(=O)O | n
C#CCOCCOCCOCCNc1nc(N2CCN(C(=O)[C@H]([C@@H](C)CC)n3cc(CCCCN)nn3)CC2)nc(N2CCN(C(=O)[C@H]([C@@H](C)CC)n3cc(CCCN=C(N)N)nn3)CC2)n1 | n
COc1cccc2sc(N(CCCN(C)C)C(=O)c3ccc(S(=O)(=O)N4CCc5ccccc5C4)cc3)nc12 | n
COC(=O)CN1CCN(C(=O)c2csc3ccccc23)CC1 | n
C=CCn1c(COc2ccccc2)nnc1SCC(=O)Nc1ccc(Oc2ccccc2)cc1 | n
O=C(NCc1c(F)cccc1F)C1C2C=CC3(CN(Cc4ccccc4)C(=O)C13)O2 (stereo not drawn) | n
Cc1ccc(C)c(NC(=O)CN(C)C(=O)c2ccc3c(=O)n4c(nc3c2)CCC4)c1 | n
O=C(Nc1ccccc1Cl)O[C@@H]1CC[C@@]23CCCN2C(=O)CCC[C@H]3C1 | n
CCOC(=O)[C@@]12CCC3=C1N(CCC3)C(=O)[C@H](CC(=O)NCc1cccc3ccccc13)C2 | n
CCc1ccc(NC(=O)c2cc(C(C)C)on2)cc1 | n
O=C(O)c1cc(N2N=C(C(F)(F)F)/C(=C/C=C/c3ccco3)C2=O)ccc1Cl | 97.6
SMILES | TbREL1 inh
CCOc1ccc(/C=C2\NCCc3cc(OCC)c(OCC)cc32)cc1OCC | n
Oc1cccc(C=NCc2ccccc2)c1O | 11.7
CC(=O)c1cc(-c2ccccc2)n(CC(=O)NCc2ccc(Cl)cc2)c1C | n
O=C(O)c1ccc(S(=O)(=O)c2ccc3c(c2)C(=O)N(CC2CCCO2)C3=O)cc1 (stereo not drawn) | n
COc1ccc(CCN(Cc2cccs2)S(=O)(=O)c2ccc(F)cc2)cc1OC | n
COc1ccc(F)c(-c2nc(CN3CCN(C(=O)c4ccco4)CC3)c(C)o2)c1 | n
N#CCSc1nc2ccccc2o1 | n
Cc1ccccc1OCC(O)CNC1CCC(NCC(O)COc2ccccc2C)CC1 (stereo not drawn) | 17.0
COC(=O)c1ccccc1NC(=O)NCC1CCN(Cc2ccc(OC)cc2)CC1 | n
O=C(O)CCCNC(=O)Nc1ccccc1 | n
O=c1c2c3c(sc2nc2n1CCCCC2)CCC3 | n
Cc1ccc(C(=O)NN2C(=O)c3ccc(S(=O)(=O)c4ccc(C(=O)O)cc4)cc3C2=O)cc1 | n
O=c1cc(-c2ccc(O)c(O)c2)oc2cc(O)c([C@@H]3O[C@H](CO)[C@@H](O)[C@H](O)[C@H]3O)c(O)c12 | 47.6
Cc1ccc(CNCCC2=CCCCC2)cc1 | 11
Cc1cccc(CN(C)CCc2ccccn2)c1 | n
O=C(C1CCN(S(=O)(=O)c2ccc3[nH]c(=O)oc3c2)CC1)N1CCCC1 | n
C/C=C/C(=O)N1CCc2cc(S(=O)(=O)N(C)Cc3ccco3)ccc21 | n
O=C(Nc1ccc(F)cc1)OCc1cn(Cc2cccc(C(F)(F)F)c2)nn1 | n
O=C(NCc1ccccc1Cl)C1CCCN(c2ncccn2)C1 (stereo not drawn) | n
CCC(C)n1c(NC(=O)c2ccccc2)c(C#N)c2nc3ccccc3nc21 (stereo not drawn) | 12
CCOC(=O)CN1C(=O)[C@]2(OCCC=C[C@H]2C)c2c(Br)cccc21 | n
CN(c1cccnc1)c1ccc(NC(=O)Cc2c[nH]c3ccccc23)cc1-c1ccc(C(C)(C)C)cc1 | n
Cc1ccc(C)c(NC(=O)CN(C)C(=O)c2ccc(Cl)nc2)c1 | 11.1
CCCC[C@H](C(=O)N(C)c1ccccc1)[C@@H](O)c1ccc(C(C)=O)cc1 | n
O=C1C(C=NCc2cccnc2)=C(O)c2ccccc21 | n
